Assay results from PubChem BioAssay (NCI).
This is part of a sample that, as a whole, favours compounds with a hit. Of some 79,000 tested, about 15% had one in any assay. No stated cut-off is given here; in the data, active means growth inhibition above about 70%; inactive means the rest.

Experiments:
[1] = NCI Yeast Anticancer Drug Screen. Data for the rad50 strain (AID 155);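 further: 0% = growth of vehicle-only cultures of the same strain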; conditions: S. cerevisiae rad50 strain growth inhibition; at 50.0 µM; active compounds read high
In short: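 Genetically altered yeast (DNA repair pathway); compound treatment; growth inhibition vs vehicle ctrl.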

[2] = NCI Yeast Anticancer Drug Screen. Data for the mec2-1 strain (AID 157); conditions: S. cerevisiae mec2-1 strain, at 50.0 µM, active compounds read high
In short: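 Growth inhibition is read against vehicle-treated controls after compound exposure of the mec2-1 yeast strain, which is defective in DNA damage repair or cell cycle control.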

[3] = NCI Yeast Anticancer Drug Screen. Data for the sgs1 mgt1 strain (AID 161);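 further: 0% = growth of cultures given vehicle only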; conditions: S. cerevisiae sgs1 mgt1 strain, at 50.0 µM, active compounds read high
In short: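 Yeast cells carrying a defined DNA-repair defect were exposed to test compounds. Growth inhibition was measured relative to vehicle-treated controls.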

[4] = NCI Yeast Anticancer Drug Screen. Data for the cln2 rad14 strain (AID 165);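 further: 0% = growth equal to vehicle treated cultures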; conditions: S. cerevisiae cln2 rad14 strain, at 50.0 µM, active compounds read high
In short: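 Growth inhibition, relative to vehicle-treated controls, is the read-out. The test organism is a yeast strain with defined genetic alterations, cln2 rad14.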

[5] = NCI Yeast Anticancer Drug Screen. Data for the bub3 strain (AID 167); conditions: S. cerevisiae bub3 mutant strain, at 50.0 µM, active compounds read high
In short: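 Yeast carrying a defined mutation is treated with each compound, and growth is compared with that of vehicle-exposed cells to give inhibition.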

[6] = NCI Yeast Anticancer Drug Screen. Data for the mlh1 rad18 strain (AID 175); conditions: S. cerevisiae mlh1 rad18 strain growth inhibition; at 50.0 µM; active compounds read high
In short: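 Cells of a genetically altered yeast strain, deficient in DNA damage repair, were treated with compound. Their growth was then compared with that of vehicle-treated cultures to give inhibition.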

Measured: growth inhibition

O=C1C(c2cnc3c(n2)CCC=C3)=C(O)c2ccccc21
inactive: [1] -1.15% | [2] -7.8% | [3] -6.6% | [4] -84.2% | [5] -16.7% | [6] -0.65%

Cn1cc(C2(C)CC(C)(C)c3c2n(C)c2ccccc32)c2ccccc21 (stereo unspecified)
inactive: [1] 0.3% | [2] -16.1% | [3] -12.2% | [4] 7.15% | [5] -17.9% | [6] 2.95%

CC(C)Oc1ccc(C(=O)OCCC(C)N2CCCC2)cc1 (stereo unspecified)
inactive: [1] 40.9% | [2] 36.7% | [3] 53.2% | [4] 31.5% | [5] 46.4% | [6] 27.9%

c1ccc2c(c1)ccc1c3c(oc12)CCCC3
inactive: [1] -10.5% | [2] -6.45% | [3] -15.7% | [4] -36.4% | [5] 0.25% | [6] -5.9%

CCCCN(CCCC)CCC(O)c1cc(C(F)(F)F)nc2c(C(F)(F)F)cccc12 (stereo unspecified)
inactive: [1] -0.6% | [2] 25.7% | [3] 0.45% | [4] 49.2% | [5] 13.3% | [6] 41.1%

O=C1CSC(c2ccc(Cl)c([N+](=O)[O-])c2)N1c1nncs1 (stereo unspecified)
inactive: [1] 7.9% | [2] 4.6% | [3] 24.2% | [4] 12.7% | [5] 10% | [6] 25.1%

CN(C)c1c2c(oc(=O)c1Cl)-c1ccccc1OCC2
inactive: [1] -14.3% | [2] -12.8% | [3] -10.4% | [4] -4.85% | [5] -19.1% | [6] -17.6%

CC1(O)CC(C(F)(F)F)(C(F)(F)F)OC1=O (stereo unspecified)
inactive: [1] -20.9% | [2] -42.7% | [3] -7.75% | [4] -28.9% | [5] -2.25% | [6] -13.9%

O=c1c2c(sc3ccccc13)CCC2
inactive: [1] 1.95% | [2] 18.6% | [3] -1.55% | [4] 46.9% | [5] -11.8% | [6] -0.9%

CCC(C)CCC(=O)OCC(=O)c1ccc(-c2ccccc2)cc1 (stereo unspecified)
inactive: [1] 13.7% | [2] -18.9% | [3] 14.8% | [4] -13.5% | [5] 7% | [6] 5.75%

COc1ccc(C2OC3=C(Nc4ccc([N+](=O)[O-])cc4N3)C2=O)cc1OC (stereo unspecified)
inactive: [1] -9.75% | [2] -24.2% | [3] -16.1% | [4] -3.7% | [5] -32.5% | [6] -0.7%

COc1cc(O)c(C(C)=O)c2c1C=CC(C)(C)O2
inactive: [1] -4.95% | [2] -47.1% | [3] -19.9% | [4] -16.8% | [5] -13.8% | [6] -14.7%

COc1ccc(N2C(=O)C3c4[nH]c5ccc(OC)cc5c4C4CCC(C(C)(C)C)CC4C3C2=O)cc1 (stereo unspecified)
inactive: [1] 22.1% | [2] 12.6% | [3] -5.45% | [4] -24% | [5] 16.1% | [6] 20.5%

CC(=O)C(=CC=C(c1ccc(N(C)C)cc1)c1ccc(N(C)C)cc1)C(C)=O
inactive: [1] -45.3% | [2] -8.55% | [3] 9.5% | [4] -14.8% | [5] 12.7% | [6] -13.6%

CCC(CC)OC(=O)Nc1cccc2ccccc12
inactive: [1] -16.4% | [2] -9.65% | [3] -5.75% | [4] -55% | [5] 4.9% | [6] -14.6%

CCc1c(COC(=O)NC)c(COC(=O)NC)cc2c1[nH]c1ccccc12
inactive: [1] -16.6% | [2] -1.95% | [3] -2.95% | [4] -16.4% | [5] -41% | [6] -14.6%

NC(=O)c1ccccn1
inactive: [1] 20.7% | [2] -5.45% | [3] 15% | [4] 18.3% | [5] 0.75% | [6] 28.4%

Cc1cccc2c1C1C(CC2=O)C(=O)c2ccccc2C1C (stereo unspecified)
inactive: [1] 7% | [2] -17.8% | [3] 3.5% | [4] 8.9% | [5] 11.6% | [6] 11.5%

CC(=O)/C(=C/N1CC(=O)NC1=S)C(=O)Nc1ccccc1
inactive: [1] -21.6% | [2] -23.2% | [3] -31.4% | [4] -0.35% | [5] -32.6% | [6] 2%

NC1CSc2ccccc2NC1=O (stereo unspecified)
inactive: [1] 20.5% | [2] 31.9% | [3] 7.8% | [4] 9.8% | [5] 22.8% | [6] 33%

CN(C)c1ccc(S(=O)c2ccc(N(C)C)cc2)cc1
inactive: [1] -30.4% | [2] -27.9% | [3] -44.9% | [4] -4.75% | [5] -48.4% | [6] -35%

OC(CCc1ccco1)CCc1ccco1
inactive: [1] 19.9% | [2] 6.6% | [3] 11.5% | [4] 1.4% | [5] 10.7% | [6] 14.1%

Clc1nc2ccccc2c2ccccc12
inactive: [1] 36.5% | [2] -3.6% | [3] -4% | [4] 29.5% | [5] -13.2% | [6] 4.5%

[O-]c1c[n+](-c2cc(Cl)ccc2Cl)no1
inactive: [1] 11.2% | [2] 2.9% | [3] -3.4% | [4] 4.8% | [5] -1.4% | [6] 2.55%

O=c1oc2nc(-c3ccccc3)[nH]c(=O)c2c2c1CCCC2
inactive: [1] -8.5% | [2] -7.15% | [3] -19.2% | [4] 9.3% | [5] -17.9% | [6] 19.9%

COC1(OC)C(c2ccc([N+](=O)[O-])cc2)C([N+](=O)[O-])C1(OC)OC (stereo unspecified)
inactive: [1] -14.1% | [2] -16.1% | [3] -32% | [4] -11.4% | [5] -8.4% | [6] -17.6%

CCOC(=O)C(O)(NC(=O)c1ccc(F)cc1)C(F)(F)F (stereo unspecified)
inactive: [1] 12.2% | [2] 1.85% | [3] -9.9% | [4] 17.1% | [5] -10.2% | [6] -23.9%

O=C(O)CC(Cc1ccc2c(c1)OCO2)C(=O)O (stereo unspecified)
inactive: [1] -5.6% | [2] -2.35% | [3] -34.2% | [4] -33.9% | [5] -54.6% | [6] 2.55%

COC(OC)C1(CCc2ccccc2)NC(=O)N(C)C1=O (stereo unspecified)
inactive: [1] -17.4% | [2] 2.2% | [3] 5.6% | [4] -19.9% | [5] 25.6% | [6] -0.65%

CCOC(=O)c1ncn(C2OC(CO)C(O)C2O)c1N (stereo unspecified)
inactive: [1] 19.5% | [2] 1.6% | [3] 31.4% | [4] 12.3% | [5] 14.2% | [6] 25.2%

CN(C)c1ccc(/C=C/c2ccnc3c(N)cccc23)cc1
inactive: [1] -3.95% | [2] -8.85% | [3] -14.4% | [4] -12.8% | [5] -10.9% | [6] 3.8%

CCCCCCCCCCCCCCCCCC(C)O (stereo unspecified)
inactive: [1] -8.7% | [2] -13.2% | [3] -1.05% | [4] 1.85% | [5] -10.4% | [6] -10.8%

COC(=O)C1C(O)C(C)C(O)C(C)(O)C=C(C)C2=C3C(=C(C)C(=O)c4c(O)c(c(C)c(OC(C)=O)c43)NC(=O)C(C)=C/C=C\C(C)(O)C(O)C(C)C1O)OCO2 (stereo unspecified)
inactive: [1] 14.3% | [2] 1.65% | [3] 0.85% | [4] -1.55% | [5] 3.85% | [6] 6.25%

C=C(C)C(=O)Oc1ccccc1-c1ccccc1
inactive: [1] 2.55% | [2] -10.2% | [3] -5.5% | [4] 15.6% | [5] 2.65% | [6] -26.5%

Cn1c(=O)cnc2c3ccccc3ccc21
inactive: [1] 22.8% | [2] 5.15% | [3] 23.6% | [4] 15.8% | [5] 18.4% | [6] 19.6%

Cn1nc2c(c1-c1cccnc1)CCCc1ccccc1-2
inactive: [1] 10.1% | [2] 24.6% | [3] 13.7% | [4] -15.4% | [5] 69.3% | [6] 28.9%

O=[N+]([O-])c1ccc2nc(Cl)cnc2c1
inactive: [1] 25.2% | [2] 31.2% | [3] 16.5% | [4] -5.2% | [5] 3.8% | [6] 38.6%

CN1C(NC(=O)C(C)(C)O)C(C)(C)C(C)(C)C1NC(=O)C(C)(C)O (stereo unspecified)
inactive: [1] 27.9% | [2] 2% | [3] 42.3% | [4] 6.8% | [5] 26.8% | [6] 29.6%

[S-]c1n[n+](-c2ccccc2)c(-c2ccc(Cl)cc2)s1
inactive: [1] -2.05% | [2] 5.8% | [3] 7.75% | [4] -3.65% | [5] -4.85% | [6] 0.45%

CC(I)CNC1=NCC(=O)N1 (stereo unspecified)
inactive: [1] -8.6% | [2] 5.9% | [3] -9.9% | [4] -21.1% | [5] 13.1% | [6] 13%

O=C(NSNc1ccccc1)c1ccccc1
inactive: [1] 0.8% | [2] -3% | [3] -7.6% | [4] -69.7% | [5] -0.6% | [6] -4.05%
